{"source": "PubChem BioAssay AID2314", "about": "(National Center for Advancing Translational Sciences (NCATS), 2010)", "note": "The whole screen tested about 300,000 compounds, of which about 37,000 (12%) were called active. Many of the other results were omitted from the sample, so actives are more common in it than they were. Values without a mark were called inactive. Rule as the data show it: active = max response mostly above about 13% (no sharp cut-off); inactive = mostly below about 14%."}
{"assay": "Cycloheximide Counterscreen for Small Molecule Inhibitors of Shiga Toxin; also: read at 38.3 µM for the half of the compounds with a filed dose; 0% is about no effect", "details": "cell reporter, cycloheximide protein synthesis inhibition counterscreen; active compounds read high"}
{"smiles": "Cc1cccc(-n2cnc(C(=O)NNC(=S)Nc3ccccc3)c2)n1", "max response": "-0.715%"}
{"smiles": "COc1cccc(-c2noc(C3CCCN(C(=O)c4ccc(F)cc4)C3)n2)c1", "note": "(stereo not drawn)", "max response": "20.6% (active)"}
{"smiles": "COc1cc(CCC(=O)Nc2ccncc2Cl)cc(OC)c1OC", "max response": "-2.42%"}
{"smiles": "CCCCCCCC(=O)NC(Nc1ccccc1OC)C(Cl)(Cl)Cl", "note": "(stereo not drawn)", "max response": "1.89%"}
{"smiles": "COc1ccc(/C=N/Nc2cc(N3CCOCC3)nc(C)n2)c(OC)c1", "max response": "-1.58%"}
{"smiles": "O=C(CSc1ccccc1)Nc1nnc(/C=C/c2ccccc2)s1", "max response": "0.905%"}
{"smiles": "NC(=O)COC(=O)c1ccc2c(c1)C(=O)N(Cc1ccco1)C2=O", "max response": "-3.87%"}
{"smiles": "CS(=O)(=O)N1CCc2cc(C(=O)Nc3ccccc3)ccc21", "max response": "-1.85%"}
{"smiles": "Cc1ccc(-c2nc3ccccc3[nH]2)cc1NC(=O)c1sc2ccccc2c1Cl", "max response": "-0.874%"}
{"smiles": "CCCOc1ccc(C(=O)C(CCC(CNCC)C(=O)c2ccc(OCCC)cc2)CNCC)cc1", "note": "(stereo not drawn)", "max response": "-10%"}
{"smiles": "Cn1c(=O)oc2cc(S(=O)(=O)NCCC(=O)NCc3ccccc3Cl)ccc21", "max response": "-6.54%"}
{"smiles": "O=C(c1c(Cl)nc2sccn12)N1CCCc2ccccc21", "max response": "11.5%"}
{"smiles": "Cc1ccc(-n2ncc3c2CC(C)(C)CC3NC(=O)Cc2c(C)noc2C)cc1", "note": "(stereo not drawn)", "max response": "1.83%"}
{"smiles": "COc1ccc(Cl)cc1C(=O)NCc1cn(C)nc1C", "max response": "-4.09%"}
{"smiles": "CCCn1nnc(NC(=O)COc2ccc(CC)cc2)n1", "max response": "3.91%"}
{"smiles": "COc1cc(OC)cc(-c2nnc(N(C)C(=O)c3ccncc3)s2)c1", "max response": "-2.59%"}
{"smiles": "COc1ccc(NC(=O)c2cc(-c3cc(OC)c(OC)c(OC)c3)nc3ccccc23)c(OC)c1", "max response": "-6.98%"}
{"smiles": "COc1ccccc1C(=O)OCC(=O)NCCNC(=O)COC(=O)c1ccccc1OC", "max response": "-1.55%"}
{"smiles": "N#C[C@]1(S(=O)(=O)c2ccccc2)C[C@@H]2ON=C(c3cccc(Br)c3)[C@@H]2C1", "max response": "0.173%"}
{"smiles": "O=C(NC(=O)N1CCOCC1)c1ccccc1", "max response": "4.39%"}
{"smiles": "CC1CCN(c2c(NCc3ccc(C(=O)NCc4ccccc4)cc3)c(=O)c2=O)CC1", "max response": "3.3%"}
{"smiles": "Cc1ccccc1C(=O)N1CCN(c2ccc(NC(=O)c3cccs3)cc2)CC1", "max response": "-1.82%"}
{"smiles": "CCN1CCN(C2CCCCC2NS(=O)(=O)c2ccc(Cl)cc2)CC1", "note": "(stereo not drawn)", "max response": "-3.25%"}
{"smiles": "CSc1ncc(C(=O)NCCCc2ccccc2)c(C)n1", "max response": "10.8%"}
{"smiles": "CNC(=O)C(=O)N/N=C/c1ccccn1", "max response": "6.76%"}
{"smiles": "CC(=O)c1c(C)oc2ccc(NS(=O)(=O)c3ccccc3)cc12", "max response": "-4.79%"}
{"smiles": "O=C(Nc1ccc(S(=O)(=O)NCC2CCCO2)cc1)c1ccc(F)cc1", "note": "(stereo not drawn)", "max response": "-1.11%"}
{"smiles": "O=C(Nc1ccc(C(=O)NCc2ccccc2Cl)cc1)C1=CSCCO1", "max response": "31.9% (active)"}
{"smiles": "CCCCC(CC)CNC(=O)C(=O)C1C(=O)Nc2ccccc21", "note": "(stereo not drawn)", "max response": "15.4%"}
{"smiles": "CCN(C(=O)Cc1nc(N)n[nH]1)C1(C(=O)Nc2ccccc2)CCCCC1", "max response": "-6.07%"}
{"smiles": "COc1ccc(/C=C/C(=O)c2ccc(OC)cc2O)cc1", "max response": "41.2% (active)"}
{"smiles": "Cn1cccc1C(=O)Nc1nccs1", "max response": "18.6% (active)"}
{"smiles": "CC(=O)NCCC(=O)Nc1nc(C)c(Cc2ccc3c(c2)OCO3)s1", "max response": "11.6%"}
{"smiles": "CC(C)c1ccc(NC2CCCN(C(=O)c3ccncc3)C2)cc1", "note": "(stereo not drawn)", "max response": "-4.01%"}
{"smiles": "Cc1ccc(OCc2n[nH]c(=S)n2-c2ccc(C)cc2)cc1", "max response": "-1.5%"}
{"smiles": "COc1cccc(NC(=O)[C@H](Cc2c[nH]c3ccccc23)NC(=O)[C@@H]2Cc3ccccc3CN2)c1", "max response": "8.96%"}
{"smiles": "COC(=O)C1=C(C)NC(=O)NC1/C=C/c1ccccc1", "note": "(stereo not drawn)", "max response": "0.456%"}
{"smiles": "CCOC(=O)COc1nc(C)cc(C(F)(F)F)c1C#N", "max response": "-3.74%"}
{"smiles": "NS(=O)(=O)c1cccc(NC(=O)COC(=O)/C=C/c2ccco2)c1", "max response": "0.371%"}
{"smiles": "CC(=O)Nc1cccc(OCC(=O)/C=C2\\N(C)c3ccccc3C2(C)C)c1", "max response": "17%"}
{"smiles": "O=C(COC(=O)c1ccc(NS(=O)(=O)c2cccs2)cc1O)Nc1ccc(F)cc1", "max response": "0.935%"}
{"smiles": "CCOC(=O)[C@@H]1[C@H]2COc3cc(OC)ccc3[C@H]2N2C(=O)N(c3ccc(F)cc3)C(=O)[C@]12C", "max response": "0.485%"}
{"smiles": "Cc1cccc(Nc2nc(-c3ccccc3)cs2)n1", "max response": "56.2% (active)"}
{"smiles": "O=C(O)C1CC=CCC1C(=O)NCCc1ccccc1", "note": "(stereo not drawn)", "max response": "-2.55%"}
{"smiles": "CC(C)=CCN1CCN(CCCc2ccccc2)CC1CCO", "note": "(stereo not drawn)", "max response": "-0.846%"}
{"smiles": "Cc1cc(C)cc(OCC(=O)NNC(=O)CCN2C(=O)c3ccccc3C2=O)c1", "max response": "-0.614%"}
{"smiles": "COc1ccc(CN2CCNC(=O)C2CC(=O)NCc2cn[nH]c2-c2ccccc2)c(F)c1", "note": "(stereo not drawn)", "max response": "-3.59%"}
{"smiles": "CC1CC(C)CN(S(=O)(=O)c2cccc3nonc23)C1", "note": "(stereo not drawn)", "max response": "-1.35%"}
{"smiles": "CCN(CC)C(=O)C(=O)Nc1cccc(Br)c1", "max response": "36.1% (active)"}
{"smiles": "CCc1ccc(C(=O)CSc2nnc(C)c(=O)[nH]2)cc1", "max response": "1.57%"}
{"smiles": "O=C(/C=C/c1ccc(Cl)cc1Cl)c1cccnc1", "max response": "2.63%"}
{"smiles": "O=C(CC1CCCCC1)NCc1ccccc1", "max response": "17.3% (active)"}
{"smiles": "Oc1ccc(N=Cc2sc3ccccc3c2Cl)cc1", "max response": "25.7% (active)"}
{"smiles": "Cn1c(=O)c2c(nc(NCCc3ccccc3)n2Cc2ccccc2)n(C)c1=O", "max response": "-1.53%"}
{"smiles": "CC(=O)Nc1ccc(S(=O)(=O)N2CCN(CCCOc3cc(C)ccc3C)CC2)cc1", "max response": "-1.97%"}
{"smiles": "CCC(C)(C)NC(=O)CN(C(=O)CCC(=O)Nc1nccs1)c1ccc2c(c1)OCO2", "max response": "-3.66%"}
{"smiles": "COC(=O)Cc1ccc(NC(=S)NCc2ccco2)cc1", "max response": "10.2%"}
{"smiles": "CCSc1nsc(NC(=O)Nc2ccccc2OC)n1", "max response": "29.3% (active)"}
